Bioassay records (PubChem)
miR122 inh – miR-122 inhibition in Huh7 cells. AID 602342. 0.3% of 340,000 active. Huh7 miR-122 Renilla luciferase sensor, 48 h; neutral wells = 0, positive control = 100. activation (reporter increase), % at 12.5 µM;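 active = mean replicate activation score at least 90 and every replicate individually at or above 90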;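 also: higher luciferase means less miR-122 activity so hits act as miR-122 inhibitors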
DYRK1A inh – blocks rat Dyrk1A kinase activity. Q63470. ADP-Glo luminescence, NFATc1 peptide. inhibition, % at 12.5 µM. 0.43% of 310,000 active. AID 504441;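 also: plate controls were vehicle with enzyme for no effect and no enzyme for full effect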
NSD2 inh – inhibitors of human histone methyltransferase NSD2 | 0.54% of 310,000 active | AID 743445 | NSD2 peptide methylation, AlphaScreen, 120 min | O96028 | inhibition, % at 12.5 µM
MITF act – MITF TRPM1 promoter activation in melanoma cells. SK-MEL-5 TRPM1-promoter luciferase, 24 h; % of positive control, neutral wells = 0. activation, % at 12.5 µM. 0.75% of 300,000 active. AID 588334;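 active = mean activation of at least 80% with every replicate also reaching 80%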;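 also: 0% = neutral control wells and 100% = parthenolide positive control wells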
Wnt bcat act – Wnt/beta-catenin pathway activation. Wnt/beta-catenin reporter cell assay, activator, plate reader. 1.2% of 300,000 active. activation, % at 9.35 µM; in the data active = activation above about 30%, passing the limit was not always enough;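 also: 0% = neutral control wells and 100% = positive control wells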
GSIS activator – primary screen for activators of insulin secretion dependent on glucose, INS-1E cells, GLuc reporter luminescence; 0.61% of 370,000 active; INS-1E GLuc reporter insulin secretion, 2-3 h; activation, % at 16.6 µM;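 active = lowest replicate activation of at least 40%, so every replicate reaches that level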;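 also: 0% = median of neutral control wells and 100% = median of IBMX positive control wells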
Numbers without * were called inactive; ? = inconclusive; nt = no result given; [ ] = dose if it differs, or a comment. In the library only some 2.4% were active in any assay of this set; here they are far more common. Rule as the data show it, unless noted: active = inhibition above about 50%; inactive = the rest.

SMILES	miR122 inh	DYRK1A inh	NSD2 inh	MITF act	Wnt bcat act	GSIS activator
COc1cc(C)c(C(C)C)cc1S(=O)(=O)N1CCN(C)CC1	149*	-7	3	nt	-2	nt
Cc1ccc(C(=O)OCc2cc(=O)n3c(C)csc3n2)s1	2	9	25	54	3	28
Cc1noc(C)c1S(=O)(=O)Nc1ccc2c(c1)C(=O)N([C@H](C)CO)C[C@@H](C)[C@@H](CN(C)S(=O)(=O)c1cn(C)cn1)O2	-2[16.7 µM]	nt	nt	nt	nt	6
Cc1ccc(C(=O)NCC(=O)OCN2C(=O)c3ccccc3C2=O)cc1C	nt	nt	-3	-1	0	1
O=[N+]([O-])c1ccc(COc2ccc(CN3CCCCC3)cc2)cc1	-4	nt	nt	?	9	17
CN1[C@H](C(=O)NCc2ccc(F)cc2)[C@@H](CO)[C@@H]2Cn3c(ccc(-c4ccccc4F)c3=O)[C@@H]21	-5[16.7 µM]	nt	nt	nt	nt	-5
CC(=O)Oc1ccc(-c2csc(Nc3ccccn3)n2)cc1	-6	nt	-2	nt	61*	8
CO[C@H]1CN(C)C(=O)c2cc(NC(=O)Nc3cccc(F)c3)ccc2OC[C@@H](C)NC[C@H]1C	24[16.7 µM]	nt	nt	nt	nt	10
CCn1c(-c2cccnc2Cl)nc2cc(Cl)c(Cl)cc21	-2	26	4	-3	nt	-11
O=C(COc1ccc([N+](=O)[O-])cc1Cl)N1CCc2ccccc21	-7	nt	-1	119*	42*	26
Cc1ccc2nc(-c3ccc(NS(=O)(=O)c4ccc(F)c(F)c4)cc3)sc2c1	nt	1	-1	58	38*	-31
Oc1cccc2cnccc12	-1	32	-1	7	4	-6
Cc1nc2c(=O)n(C)c(=O)n(C)c2nc1Cl	nt	-9	22	-43	-3	96*
COC(=O)C1CCN(c2cc(Cl)nc(N)n2)CC1	-1	nt	-1	-4	-1	48*
O=C(Cc1ccc(Br)cc1)Nc1nc2ccccc2[nH]1	3	12	2	17	2	-8
Cc1ccc(S(=O)(=O)Nc2cccc3cccnc23)c([N+](=O)[O-])c1	100*	-14	1	-88	15	6
C[C@H](NC(=O)C[C@@H]1C=C[C@@H](NC(=O)C2CCC2)[C@@H](CO)O1)c1ccccc1	nt	nt	nt	nt	nt	0
COc1ccccc1-c1noc(-c2ccncc2)n1	2	12	-2	35	0	6
COc1ccc(-c2cc(-c3cc(C)ccc3O)[nH]n2)cc1	nt	4	-1	30	-8	-12
CCCc1nc2oc3ccccc3c(=O)c2c(=O)n1-c1ccc(C)cc1	0	nt	-1	nt	49*	2
CCOC(=O)C1=C(C)Nc2ccc(C)cc2S1	-4	-4	2	-8	12	nt
COc1ccc2c3c([nH]c2c1)[C@H](CO)N(C(=O)Nc1ccc(F)cc1)CC31CN(C(=O)Cc2ccccc2)C1	nt	nt	nt	nt	nt	-14
O=C(Nc1cccc([N+](=O)[O-])c1)N1CCCCCC1	-4	3	0	-1	3	63*
CC(C)Nc1nc(NC(C)(C)C)nc(Oc2ccc(=O)n(C)n2)n1	-4	5	1	-3	1	41*
O=[N+]([O-])c1ccc(NN=Cc2ccccc2O)nc1	-5	0	-1	3	-8	nt
SMILES	miR122 inh	DYRK1A inh	NSD2 inh	MITF act	Wnt bcat act	GSIS activator
Cc1ccc(C)c(S(=O)(=O)NC(C)CCc2ccccc2)c1 (centres undefined)	193*	1	-15	-5	-2	-15
CCNc1nc(Oc2ccc(C#N)cc2)cc(C(F)(F)F)n1	nt	-1	-11	-26	-5	105*
Cc1ccc(NC(=O)CC2NCCNC2=O)cc1 (centres undefined)	0	-3	-2	9	nt	nt
CC(C)c1ccc(NC(=O)c2cccnc2)cc1	1	0	-4	91*	nt	18
COC(=O)C[C@@H]1CC[C@@H]2[C@H](COc3ccc(NC(=O)C4CC4)cc3C(=O)N2C)O1	7[16.7 µM]	nt	nt	nt	nt	3
CCC(=O)Nc1cccc(-c2nnc(-c3ccccc3)o2)c1	-8	-2	0	100*	1	-3
CCC(C)(C)c1ccc2c(c1)C(=O)c1ccccc1C2=O	4	3	15	41	39*	15
CCC(=O)NCCc1nc2cc(NC(=O)c3ccc(F)cc3)ccc2n1C	-1	9	-3	93*	29	-1
Cc1nc(Nc2nc3ccccc3o2)nc(C)c1C(=O)Nc1ccc(F)cc1	nt	4	-1	-8	43*	13
O=C(Nc1ccccc1F)N1C[C@H]2[C@@H](c3ccccc31)[C@@H](CO)N2C(=O)c1ccc(F)cc1	240*[16.7 µM]	nt	nt	nt	nt	-1
COc1ccc2nc3oc(C(=O)NC4CCN(Cc5ccccc5)CC4)cc3cc2c1	-5	7	-1	nt	nt	nt
C[C@@H]1CCCCO[C@H](CN(C)C(=O)c2ccccc2)[C@@H](C)CN([C@@H](C)CO)C(=O)c2cc(NS(=O)(=O)c3cccs3)ccc2O1	-3[16.7 µM]	nt	nt	nt	nt	-20
CN(C)CC(=O)N[C@@H]1CC[C@H](CCNC(=O)C2CCC2)O[C@@H]1CO	nt	nt	nt	nt	nt	20
COc1ccc2cc(/C=N/NC(=O)CN3CCOCC3)c(Cl)nc2c1	nt	nt	0	nt	nt	nt
C[C@@H]1CN([C@@H](C)CO)C(=O)Cc2cc(NS(=O)(=O)c3cn(C)cn3)ccc2O[C@H]1CN(C)Cc1ccc(C(F)(F)F)cc1	-11[16.7 µM]	nt	nt	nt	nt	-9
O=C(COC(=O)C12CC3CC(CC(O)(C3)C1)C2)Nc1ccc(Cl)cc1F	-3	nt	-1	93*	23	-3
CN(C)C(=O)c1cccc(-c2ccc3c(c2)[C@H]2[C@H](CCN2C(=O)C2CC2)[C@@H](CO)N3)c1	-7[16.7 µM]	nt	nt	nt	nt	8
O=C(Nc1nc2ccccc2[nH]1)c1cccc(Cl)c1	-1	nt	-2	nt	32*	2
CCNC(=O)Nc1ccc2c(c1)C(=O)N(C)[C@H]1CC[C@@H](CC(=O)NCC3CCCCC3)O[C@@H]1CO2	4[16.7 µM]	nt	nt	nt	nt	3
Cc1[nH]c(=S)[nH]c(=O)c1Cc1c(O)ccc2ccccc12	134*	12	2	0	0	-15
C[C@@H]1CN([C@H](C)CO)C(=O)Cc2cc(NC(=O)CCCN(C)C)ccc2O[C@H]1CN(C)Cc1ccc(-c2ccccc2)cc1	-9[16.7 µM]	nt	nt	nt	nt	72*
O=C(Nc1nc2ccccc2n1CCOc1ccc(Cl)cc1)c1ccco1	-4	23	nt	nt	-6	nt
O=S(=O)(c1ccc(F)cc1)N1CCCCN2[C@H](CO)[C@H](c3ccc(-c4cncnc4)cc3)[C@@H]2C1	0[16.7 µM]	nt	nt	nt	nt	0
CC1=CC2=NC(=O)/C(=C\c3cccn3CCOc3ccccc3C)C(=N)N2O1	147*	2	1	22	-1	1
CCOC(=O)c1c(NC(C)=O)sc2c(OCC(O)CNC(C)(C)C)c(Br)ccc12 (centres undefined)	1	4	nt	-69	-22	45*
C[C@@H]1CN([C@@H](C)CO)S(=O)(=O)c2ccc(C3=CCCC3)cc2O[C@@H]1CN(C)Cc1ccccc1F	11[16.7 µM]	nt	nt	nt	nt	6
COCC(=O)N1[C@H](CO)[C@@H](c2ccccc2-c2ccccc2)[C@@H]1C#N	nt	nt	nt	nt	nt	-14
